# Measured values published in PubChem BioAssay (Tox21).
# Results filed as inconclusive are left out. A call without a number means that no potency is given here. The source made the active and inactive calls. The call rests on the fitted dose curve; in most records, active means well fitted cell-killing curve with a large enough effect in the repeat runs; inconclusive means weak or mixed curves; inactive means flat fitted curve, though single readings scatter.
# Experiment: qHTS RealTime-Glo MT Cell Viability Assay in HepG2 cells - 8 hour (AID 1224873); further: nearly all actives have a fitted effect of over 55% in size
# Conditions: RealTime-Glo luminescence; series mostly up to 76.8 µM
# Description: National Center for Advancing Translational Sciences [NCATS]
# NIH Chemical Genomics Center [NCGC]
# U.S. Environmental Protection Agency [EPA]
# National Institutes of Environmental Health Sciences [NIEHS]
# National Toxicology Program [NTP]
# U.S. Food and Drug Administration [FDA]
# Measure of cell viability is critical in the cell-base assay. Analysis of cell viability is necessary for the characterization of cell responses to cytotoxic drugs and environmental stress. A RealTime-Glo MT Cell Viability Assay to monitor cell viability in real time of continues cell culture during 40 hours of compound treatment was used to screen Tox21 10K library compounds in HepG2 cells. The RealTime-Glo MT Cell Viability Assay is a nonlytic, homogeneous, bioluminescent method to measure cell viability in real time using a simple, plate-based method. The assay involves adding NanoLuc luciferase and a cell-permeant prosubstrate to cells in culture. Viable cells reduce the proprietary prosubstrate to generate a substrate for NanoLuc luciferase. This substrate diffuses from cells into the surrounding culture medium, where it is rapidly used by the NanoLuc Enzyme to produce a luminescent signal. The signal correlates with the number of viable cells, making the assay well suited for cytotoxicity studies.
# Tox21 Assay Protocol Summary:
# The mixture of HepG2 cell suspension and reagents were dispensed at 600cells/6 ul/well in 1536-well tissue culture treated black solid bottom plates using a Multidrop dispenser. After the assay plates were incubated at a 37 C/5% CO2 incubator for 5 hours, 23 nL of compounds dissolved in DMSO, positive and negative controls was transferred to the assay plate by a pintool work station. The plates were incubated at 37 C for 40 hours. The luminescence intensity were measured at 0h, 8h, 16h, 24h, 32h and 40h time points using ViewLux plate reader during compound treatment.
row,SMILES,Potency
1,O=C(CCN1CC1)OCC(CO)(COC(=O)CCN1CC1)COC(=O)CCN1CC1,inactive
2,Nc1c(Br)cc([N+](=O)[O-])cc1[N+](=O)[O-],inactive
3,Cc1nc(N)nc(N)n1,inactive
4,CC(C)CP(=S)(S)CC(C)C,inactive
5,ClC(Cl)Br,inactive
6,CC(C)(C)C(=O)C(Oc1ccc(Cl)cc1)n1cncn1 (stereo not given),inactive
7,COC(=O)C(c1ccccc1)C1CCCCN1 (stereo not given),inactive
8,Fc1ccc(C2(Cn3cncn3)OC2c2ccccc2Cl)cc1 (stereo not given),inactive
9,O=[N+]([O-])c1cc(Cl)c(Cl)c(Cl)c1,inactive
10,CCN(CC)c1nc(C)cc(OP(=S)(OC)OC)n1,inactive
11,Nc1n[nH]c(N)n1,inactive
12,[O]=[Cd],inactive
13,CCOP(=S)(OCC)SCSc1ccc(Cl)cc1,inactive
14,CC(C)NCC(O)c1ccc(N)c(C#N)c1 (stereo not given),inactive
15,CC(C)(C)NCC(O)c1cc(Cl)c(N)c(Cl)c1 (stereo not given),inactive
16,C=CCC1=C(C)[C@@H](OC(=O)[C@@H]2[C@@H](C=C(C)C)C2(C)C)CC1=O,inactive
17,CCOP(=O)(N=C1SCCS1)OCC,inactive
18,O=C1OC(c2ccc(O)c(S(=O)(=O)O)c2)(c2ccc(O)c(S(=O)(=O)O)c2)c2c(Br)c(Br)c(Br)c(Br)c21,inactive
19,ClC(Cl)(Cl)C(Cl)(Cl)Cl,inactive
20,COc1cc(OC)nc(Sc2cccc(Cl)c2C(=O)O)n1,inactive

row,SMILES,Potency
1,Cc1ncc(CNC(=O)N(CCCl)N=O)c(N)n1,inactive
2,NC(=S)C(N)=S,inactive
3,O=C(N[C@H]1CN2CCC1CC2)c1cc2ccoc2cn1,inactive
4,CCCCN(CCCCO)N=O,inactive
5,N#CC(Cl)(Cl)Cl,inactive
6,O=C(Cc1ccccc1)OCc1ccccc1,inactive
7,COc1cc2c(cc1OC)[C@@]13CCN4CC5=CCO[C@H]6CC(=O)N2[C@H]1[C@H]6[C@H]5C[C@H]43,inactive
8,Fc1cc(Br)ccc1CBr,inactive
9,COC(C)(C)C,inactive
10,CCOP(=S)(OCC)Oc1nc(Cl)n(C(C)C)n1,inactive
11,CCN(CC)C(C)C(=O)c1ccccc1 (stereo not given),inactive
12,CCC1(c2ccccc2)C(=O)N=C(O)NC1=O (stereo not given),inactive
13,CN(C)CCc1ccc(O)cc1,inactive
14,Cc1cnc[nH]1,inactive
15,OC(c1ccccc1)(c1ccccc1)C1CCNCC1,inactive
16,CCC(C)(C)c1cc(-n2nc3ccccc3n2)c(O)c(C(C)(C)CC)c1,inactive
17,CCCSC(=O)N(CCC)CCC,inactive
18,CCOC(=O)N(C)C(=O)CSP(=S)(OCC)OCC,inactive
19,COc1cccc(C(=O)NN(C(=O)c2cc(C)cc(C)c2)C(C)(C)C)c1C,inactive
20,CC1(C)CON(Cc2ccccc2Cl)C1=O,inactive
